Results on 1 molecule are retold here after PubChem BioAssay AID2284075 (EPA ToxCast).

Calls of active or inactive are those of the source. How the source made its calls: active means hit-call score of the fitted dose curve at least 0.9, where 1 is the maximum; inactive means score below 0.9.

For the experiment, the target named is human Aurora-A (AURKA) Other Protein Kinase, AURKA (gene 6790) (UniProt O14965). The experiment in a line: ERF_FR_ENZ_hAURKA: Eurofins (ERF) Enzymatic Radiometric [10 uM ATP] KinaseProfiler LeadHunter Assay for human Aurora-A (AURKA) Other Protein Kinase. As for the experimental part: ERF_FR_ENZ_hAURKA is a biochemical, single-readout assay that uses extracted gene-proteins in a cell-free assay. Measurements were taken 0.25 hour after chemical dosing in a 96-well plate. See Aurora-A Human Other Protein Kinase Enzymatic LANCE Assay [Km ATP], Cerep.ERF_FR_ENZ_hAURKA is an assay component calculated from the ERF_FR_ENZ_hAURKA assay. It is designed to measure enzyme activity using a type of enzyme reporter as detected by fluorescence intensity with LANCE technology.Data from the assay component ERF_FR_ENZ_hAURKA was analyzed at the assay endpoint, ERF_FR_ENZ_hAURKA, in the positive analysis fitting direction relative to DMSO as the negative control and baseline of activity. Using a type of enzyme reporter, loss-of-signal activity can be used to understand changes in enzymatic activity as they relate to gene AURKA. To generalize the intended target to other relatable targets, this assay endpoint is annotated to the kinase intended target family, where the subfamily is serine/threonine kinase.
human Aurora-A (AURKA) Other Protein Kinase, AURKA (gene 6790), sequence (O14965 whole entry, looked up): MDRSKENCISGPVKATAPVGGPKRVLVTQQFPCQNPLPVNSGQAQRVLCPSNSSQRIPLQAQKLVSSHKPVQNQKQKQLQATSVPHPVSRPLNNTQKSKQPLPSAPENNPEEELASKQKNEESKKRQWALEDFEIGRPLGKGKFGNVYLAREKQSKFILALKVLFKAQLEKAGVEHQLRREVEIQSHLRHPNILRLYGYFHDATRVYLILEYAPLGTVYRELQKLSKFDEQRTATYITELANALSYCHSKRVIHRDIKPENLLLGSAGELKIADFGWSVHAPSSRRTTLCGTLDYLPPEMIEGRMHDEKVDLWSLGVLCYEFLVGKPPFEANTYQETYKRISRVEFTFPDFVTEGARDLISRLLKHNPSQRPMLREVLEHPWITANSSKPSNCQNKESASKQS
Aurora-A (h) is incubated with 8 mM MOPS pH 7.0, 0.2 mM EDTA, 200 uM LRRASLG (Kemptide), 10 mM MgAcetate and [gamma-33P]-ATP (specific activity and concentration as required). The reaction is initiated by the addition of the Mg/ATP mix. After incubation for 40 minutes at room temperature, the reaction is stopped by the addition of phosphoric acid to a concentration of 0.5%. […]
Regarding `O=C(/C=C/c1ccc(O)cc1)CC(=O)/C=C/c1ccc(O)cc1`, the call was inactive.
